This is a sample that favours compounds with a hit; in the whole collection about 6.5% have one here.
Fluor 339 460: intrinsic fluorescence of library compounds, ex339/em460 – biochemical, MLSMR library, data from DPM-DC assay, artefact control, profiling panel. compound autofluorescence, ex339/em460 nm, NADH buffer; active compounds read high; 1 = no-compound wells, NADH background. fluorescence fold increase at 10 µM. 65,000 compounds, 5.5% hits. AID 709, 2007;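 active = at 10 µM, mean starting fluorescence two-fold or more over control wells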;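 also: signal is the first read of a kinetic run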
A340 absorber: compound light absorbance at 340 nm, profiling panel, artefact control, biochemical, MLSMR library, data from PS, PMK, MK assays | AID 708, 2007 | compound absorbance at 340 nm, fold over control | 65,000 tested, under 10 active | fold change at 10 µM;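 active = at 10 µM dose, initial 340 nm absorbance at least 2 fold that of control wells; inactive = change under 2 fold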;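 also: initial absorbance extrapolated from kinetic A340 decline of NADH oxidation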
PMK inhibit: S. pneumoniae PMK inhibitors, primary screen, biochemical, mevalonate pathway, pilot trial included; 65,000 compounds, 0.49% hits; purified PMK, PK/LDH-coupled NADH absorbance 340 nm; inhibition, % at 10 µM; AID 539, 2006;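 active = top-ranked compounds by inhibition in the single 10 µM screen, taking a fixed number of the strongest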
Spn DPM-DC inh: S. pneumoniae DPM-DC inhibitors, primary screen, biochemical, PK/LDH-coupled NADH fluorescence; diphosphomevalonate decarboxylase (Streptococcus pneumoniae D39); purified DPM-DC; calls only at 10 µM; 65,000 compounds, 0.49% hits;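 active = the 320 compounds with the highest percent inhibition in the single-dose primary screen, excluding strongly autofluorescent ones, cut at about 32% in these data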;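 also: kinetic rate of NADH fluorescence loss reporting ADP formed by the decarboxylase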
NADH coupling: inhibitors of PK/LDH coupling enzymes, profiling panel, artefact control, biochemical, MLSMR library. IC50, µM (series often up to 10 µM). coupled PK/LDH NADH assays, four targets. AID 774, 2007. 65,000 compounds, 0.02% hits;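 active = single-dose screening hits from any of four coupled enzyme assays that gave an IC50 when retested across doses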;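 also: the DPM-DC format reads NADH fluorescence rather than 340 nm absorbance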
Spn MK inh: S. pneumoniae MK inhibitors, primary screen, biochemical, PK/LDH-coupled NADH absorbance; 65,000 compounds, 0.48% hits; purified MK, PK/LDH-coupled NADH absorbance 340 nm; inhibition, % at 10 µM; AID 555, 2006; mevalonate kinase [Streptococcus pneumoniae D39];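 active = ranked among the strongest by inhibition in the single 10 µM screen, a fixed top-ranked set picked for dose follow-up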
Hits are given with their value; i = inactive; nt = not tested or not shown; + = active, no number; [ ] = dose if it differs, or a comment.

SMILES	Fluor 339 460	A340 absorber	PMK inhibit	Spn DPM-DC inh	NADH coupling	Spn MK inh
O=C(CSc1nc2ccccc2n1-c1ccccc1)NCC1CCCO1 (stereo not drawn)	i	i	i	i	i	i
O=c1[nH]c(-c2ccncc2)nc2ccccc12	i	i	i	+	i	i
CCOC(=O)c1cc2c(=O)n3cccc(C)c3nc2n(Cc2ccco2)c1=NC(=O)c1cccnc1	2.17	i	i	i	i	i
Cc1cc2ccccc2c(=O)n1CC(=O)NCC(=O)N(C)Cc1ccccc1	i	i	i	i	i	i
CCOc1ccc2cc(C#N)c(SCC(=O)N3CCOCC3)nc2c1	2.7	i	i	nt	i	i
Cc1cc(C(=O)Nc2cccnc2)cs1	i	i	i	i	i	i
CN(C(=O)c1ccncc1)c1nnc(-c2cccnc2)s1	i	i	i	i	i	i
Cc1cccc(OCc2nc(C#N)c(N3CC(C)CC(C)C3)o2)c1 (stereo not drawn)	i	i	i	i	i	i
COc1ccc2nc(NC(=O)c3cccc(OCc4c(C)noc4C)c3)sc2c1	4	i	i	nt	i	i
CC(=O)Oc1cc(OC(C)=O)c2c(C)cc(=O)oc2c1	2.2	i	i	nt	i	i
CCCOc1ccccc1NC(=O)c1c(-c2ccccc2)noc1C	i	i	i	i	i	i
Cn1c2ccccc2c2cc(C(=O)OCC(=O)N3CC(=O)Nc4ccccc43)sc21	2.1	i	i	nt	i	i
CCC(C)NC(=O)c1n[nH]c(=O)c2ccccc12 (stereo not drawn)	i	i	i	i	i	i
COc1ccc(-c2nc(C#N)c(NCC3CCCO3)o2)cc1OC (stereo not drawn)	3.9	i	i	nt	i	i
Nn1c(Nc2ccccc2)nc2ccccc2c1=O	i	i	i	i	i	i
CCNc1nc(C)cc(COC)c1C#N	2.16	i	i	nt	i	i
CCCN(C(=O)c1ccccc1N)c1c(C)n(C)n(-c2ccccc2)c1=O	i	i	29	i	i	i
NC(N)=NC(=O)c1nc(Cl)c(N)nc1N	2.04	i	i	i	i	i
CC(C)c1ccc(NC(=O)C2C3C=CC4(CN(CCCN5CCOCC5)C(=O)C24)O3)cc1 (stereo not drawn)	i	i	i	i	i	i
O=C(NC1CC1)c1ccc2c(c1)ncn2C1CCCC1	i	i	28.0	i	i	i
O=C(CCn1c(=O)c2ccccc2n(Cc2cc(=O)n3ccccc3n2)c1=O)NCc1ccco1	2.2	i	i	i	i	i
Cn1c(Cn2c(=O)sc3ccccc32)nnc1SCC(=O)Nc1ccc2c(c1)OCO2	i	i	i	i	i	i
CCOC(=O)CSc1cccc2cccnc12	3.6	i	i	nt	i	i
C=CCSc1nnc2nc3c(nn12)c1cc(C)ccc1n3CC=C	i	i	i	i	i	i
CCCCN(CC)CCCNC(=O)c1cc2cc3ccc(OC)cc3nc2o1	5.09	i	i	nt	i	i
SMILES	Fluor 339 460	A340 absorber	PMK inhibit	Spn DPM-DC inh	NADH coupling	Spn MK inh
O=C(CSc1ccc2nnc(-c3cccnc3)n2n1)NCC1CCCO1 (stereo not drawn)	i	i	i	i	i	i
COc1ccccc1-c1cc(C(F)(F)F)nc(S(=O)(=O)CCCC(=O)N2CCOCC2)n1	i	i	i	i	i	i
CN=C1c2c(-c3ccccc3)c3cc(OC)ccc3n2CCN1C	i	i	i	i	i	i
CCOC(=O)c1nnn(-c2nonc2N)c1CNc1ccc(C)c(Br)c1	i	i	i	i	i	i
CN1CCN(c2nc(-c3cccs3)cc(C(F)(F)F)n2)CC1	i	i	i	i	i	i
COc1ccc(-c2cc(C(F)(F)F)nc(SCC(=O)N3CCOCC3)n2)cc1OC	2.4	i	i	i	i	i
Cc1cc(C)n2cc(CSCc3ccco3)nc2n1	i	i	i	i	i	i
O=c1nc(-c2ccccc2)c2cc(Cl)ccc2[nH]1	3.1	i	i	i	i	i
Cc1ccc(OCC(=O)Nc2ccc(O)c(-c3nc4ccccc4o3)c2)cc1	i	i	i	nt	i	i
COC(=O)c1cc(OC)c(OC)cc1NC(=O)c1ccoc1C	3.3	i	i	nt	i	i
CCOC(=O)N1CCN(c2ncnc3c2oc2nc(C)c4c(c23)CC(C)(C)OC4)CC1	i	i	i	i	i	i
COc1cccc(NC(=O)NCc2cccn2C)c1	i	i	i	i	i	i
O=C(NC1CCCCCCC1)c1c(O)c2ccccc2[nH]c1=O	i	i	i	i	i	i
CCn1cc(C(=O)NCc2ccco2)c(=O)c2cc(F)c(N3CCN(C(=O)c4ccco4)CC3)cc21	2.4	i	i	+[fluoresces]	i	i
Cc1cccc(N2CCN(C(=O)c3cn(C)c(=O)c4c3c3ccccc3n4C)CC2)c1C	i	i	i	i	i	i
O=C(Nc1ccc(OC(F)(F)F)cc1)c1cnc2n(c1=O)CCS2	i	i	i	i	i	i
Cc1ccc(/C(O)=C2\C(=O)C(=O)N(CC(C)O)C2c2cccc(F)c2)cc1 (stereo not drawn)	i	i	i	i	i	i
Cc1cccc2nc(C(F)(F)F)nc(=O)n12	i	i	i	i	i	i
CCCCc1ccc(NC(=O)COCC)cc1	i	i	i	i	i	i
O=C1NC(c2ccccc2)(C(F)(F)F)SC2=CCCCCN12 (stereo not drawn)	i	i	i	i	i	i
CCCCC(=O)Nc1cc2nn(-c3ccc(OC)cc3)nc2cc1C	3.61	i	i	nt	i	i
COC(=O)CC(=O)CSc1nc2c(cc1C#N)CCC2	3.8	i	i	nt	i	i
O=C(c1ccc(N2C(=O)CCC2=O)cc1)N1CCN(c2ccccc2)CC1	i	i	i	i	i	i
Cc1cc(C)c2c(N)c(C(=O)N3CCCCCC3)sc2n1	2.2	i	i	i	i	i
O=C(c1ccco1)N1CCN(c2ccc(S(=O)(=O)N3CCCC3)cc2)CC1	i	i	i	i	i	i
SMILES	Fluor 339 460	A340 absorber	PMK inhibit	Spn DPM-DC inh	NADH coupling	Spn MK inh
CCOc1ccccc1NC(=O)Cn1c(C)cc(COC)c(C#N)c1=O	i	i	i	i	i	i
O=C1NC(c2ccc3c(c2)OCO3)Nc2ccccc21 (stereo not drawn)	4.8	i	i	nt	i	i
O=C(O)c1ccc(CNc2ccccc2C(=O)O)cc1	2.6	i	i	i	i	i
Cc1nc(NCc2ccco2)c(C#N)c2c1COC(C)(C)C2	2.7	i	i	i	i	i
COc1ccc(/C=N/n2cncn2)cc1CSc1ccccn1	i	i	i	i	i	i
CC(C)(C)NC(=O)NC(=O)COc1ccccc1C#N	i	i	i	i	i	i

High-throughput results: PubChem BioAssay, SRMLSC
